# Screens from PubChem BioAssay.
# CBFb RUNX1 block = blocks binding between human CBF-beta and RUNX1; Q01196+Q13951; AlphaScreen CBFb-His/RUNX1-biotin binding, biochemical; Potency, µM (top dose mostly 59.8 µM), inactives show at the highest dose activity, negative = inhibition, actives largely listed as inhibitors; 230,000 tested, under 10 active; further: % of control where 0% means no effect
#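 Interaction loss through any mechanism counts as activity. Pre-formed complex of His-CBF-beta and biotin-RUNX1 (30 nM apiece) is incubated with compound 15 min, then with 50 ng nickel and 50 ng streptavidin beads for 90 min before AlphaScreen detection.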
# HTT ATP protect = Huntington cell model cytoprotection by ATP luminescence; Potency, µM (highest dose often 56.4 µM), inactives show cytoprotection (ATP increase), hits mostly activators; 230,000 compounds, 0.14% hits; PC12 HTT-Q103 induced, cytoprotection, ATP luminescence, 40 h; further: potency means the concentration at half of the fitted maximal effect; % of control where 0% means no effect; nearly all actives have a fitted effect of over 45% in size
#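 Quantitative HTS on tebufenozide-induced (100 nM) PC12 cells expressing HTTQ103 exon 1–GFP; compounds tested as a concentration series; survival measured via cellular ATP.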
# ALDH1A1 inh = ALDH1A1 (human) enzyme inhibition. P00352. Purified ALDH1A1, NADH fluorescence, propionaldehyde substrate. Potency, µM (doses to about 75.3 µM), for the others: at the highest dose activity, negative = inhibition, usual class: inhibitors. 220,000 compounds, 7.3% hits. AID 1030; active means well fitted inhibition curve with a large enough effect, not every such curve was filed as active; inconclusive means small, poorly fitted or top-dose-only effect, or another doubt; inactive means no such curve, though single readings can be large or run the other way;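 further: potency means the concentration at half of the fitted maximal effect; plate controls were no enzyme wells and a reference inhibitor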
# Target sequence (P00352 whole entry, looked up): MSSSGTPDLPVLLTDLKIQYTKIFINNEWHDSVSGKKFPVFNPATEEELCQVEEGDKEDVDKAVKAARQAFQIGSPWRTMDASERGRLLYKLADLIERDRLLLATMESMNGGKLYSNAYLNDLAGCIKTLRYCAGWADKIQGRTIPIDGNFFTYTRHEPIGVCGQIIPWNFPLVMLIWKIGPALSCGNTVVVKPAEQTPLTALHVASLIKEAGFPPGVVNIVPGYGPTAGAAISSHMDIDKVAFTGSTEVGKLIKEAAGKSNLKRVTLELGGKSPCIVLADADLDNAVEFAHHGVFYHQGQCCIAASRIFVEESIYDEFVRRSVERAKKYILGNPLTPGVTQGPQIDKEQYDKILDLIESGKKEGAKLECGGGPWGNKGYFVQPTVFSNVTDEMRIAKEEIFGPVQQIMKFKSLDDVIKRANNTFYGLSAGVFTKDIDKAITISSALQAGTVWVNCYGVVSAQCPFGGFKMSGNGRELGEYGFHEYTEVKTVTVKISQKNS
# HPGD block = inhibitors of human 15-hydroxyprostaglandin dehydrogenase (HPGD) | purified HPGD, NADH fluorescence kinetic, PGE2 substrate | Potency, µM, for inactives: at the highest dose activity change, negative = inhibition, actives largely listed as inhibitors | 150,000 compounds, 4.3% hits; active means well fitted inhibition curve with a large enough effect, not every such curve was filed as active; inconclusive means small, poorly fitted or top-dose-only effect, or another doubt; inactive means no such curve, though single readings can be large or run the other way; further: potency means the concentration at half of the fitted maximal effect; on the % scale 0 is the no-effect control and ±100 the full control effect
# Target sequence (P15428 whole entry, looked up): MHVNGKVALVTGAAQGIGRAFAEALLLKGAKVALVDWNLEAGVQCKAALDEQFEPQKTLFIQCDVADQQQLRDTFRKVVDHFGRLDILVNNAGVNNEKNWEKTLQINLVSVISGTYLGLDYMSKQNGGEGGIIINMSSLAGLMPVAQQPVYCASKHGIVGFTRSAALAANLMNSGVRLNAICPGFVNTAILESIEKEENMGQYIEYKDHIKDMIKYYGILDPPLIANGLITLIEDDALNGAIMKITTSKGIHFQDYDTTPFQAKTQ
#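 NADH formation kinetics: reaction with 30 uM PGE2 and 1 mM NAD+ (final), 20 nM enzyme, Tris-HCl pH 8 with Tween 20, after 15 min compound preincubation at room temperature. Fluorescence change, last versus first of five reads.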
# PNC inhibitor = inhibitors of perinucleolar compartment assembly; 140,000 compounds, 3.1% hits; PC3M PTB-GFP, PNC prevalence imaging, 16 h; active compounds read low; activity change (PNC), negative = inhibition, % at 10 µM;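 active means readout at or below -70, meaning at least 70% loss of cells showing the perinucleolar compartment, a nuclear body marking cancer cells; inconclusive means readout between -30 and a set limit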;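 further: plate controls were DMSO wells for no effect and camptothecin positive control wells for full effect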
#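 Read-out is percentage of cells bearing a perinucleolar compartment, from automated 20x imaging of fixed, Hoechst-stained PC3M PTB-GFP cells. Cells were seeded 4 h, then exposed 16 h to compound (23 nl of library stock) in duplicate plates.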
# HttQ103 aggreg = reduces HttQ103-GFP aggregates in PC12 cells; PC12 HttQ103-GFP aggregates, Acumen cytometry, 40 h; Potency, µM (series often up to 46.1 µM), for inactives: at the highest dose activity change, negative = inhibition, actives largely listed as inhibitors; 220,000 compounds, 1.1% hits; further: potency means the concentration at half of the fitted maximal effect; on the % scale 0 is the no-effect control and ±100 the full control effect; nearly all actives have a fitted effect of over 60% in size
#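 Quantitative HTS on tebufenozide-induced (100 nM) PC12 cells stably expressing polyQ103 Huntingtin exon 1–GFP. Reduction of bright GFP aggregates, detected by laser scanning cytometry after lysis, identified actives across the titration.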
# Numbers without * were called inactive; ? = inconclusive; . = no result given; ! = not active in a repeat; [ ] = remark or other dose. This is a sample that favours compounds with a hit; in the whole collection about 11% have one here. Unless noted, the call rests on the fitted dose curve; in most records, active means well fitted curve in the direction sought with a large enough effect; inconclusive means small, poorly fitted or top-dose-only effect, or another doubt; inactive means no such curve, though single readings can be large; an effect the other way counts as inactive or inconclusive.
SMILES,CBFb RUNX1 block,HTT ATP protect,ALDH1A1 inh,HPGD block,PNC inhibitor,HttQ103 aggreg
CN1CCN(S(=O)(=O)c2ccc(NC(=S)NC(=O)C(C)(C)C)cc2)CC1,-9%,-10%[10 µM],32µM*,.,.,2%[9.22 µM]
CC1=C(C(=O)OC2CCCC2)C(c2ccc(C)o2)C2=C(CC(c3cccs3)CC2=O)N1 (centres undefined),8%,12%,14µM*,-19%,?,-16%
Cc1nc(N2CCN(C(=O)c3ccco3)CC2)c2oc3ccccc3c2n1,-3%,-32%,28µM*,-19%,-17,-15%
Cc1ccc2c(c1)C(O)(CC(=O)/C=C/C=C/c1ccccc1)C(=O)N2 (centres undefined),6%,-17%[0.074 µM],-3%,-24%,-92*,9%
COc1ccc(NS(=O)(=O)c2ccc(NC(=S)NC(=O)c3cccc(F)c3)cc2)nn1,-1%,20%[10 µM],?,-21%,36,?
COc1cccc(=O)c2c(C)n(-c3cc(C)cc(C)c3)c(C)c12,-28%,-21%,-5%,28µM*,66,-8%
CCN(CC)S(=O)(=O)c1cccc(NC(=O)c2ccccc2Br)c1,11%,-37%,11µM*,.,.,-21%
COC(=O)c1[nH]c(C)c(/C(O)=C2\C(=O)C(=O)N(CCCN3CCOCC3)C2c2ccccn2)c1C (centres undefined),-10%,-23%,10µM*,?,-2,7%
Cc1cc(C(=O)N/N=C2\CC(=O)CC(C)(C)C2)c(C)n1-c1ccc(F)cc1,-17%,12%[10 µM],28µM*,-10%,47,12%
COc1ccccc1NS(=O)(=O)c1cccc(C(=O)N/N=C(\C)c2ccc(-n3ccnc3)cc2)c1,-5%,-14%,?,-3%,?,-4%
CCN1/C(=C/C=C/C=C/c2sc3ccccc3[n+]2CC)Sc2ccccc21,?,-99%,?,-28%,51,4µM*
COc1cc(CN2CCNC(=O)C2CC(=O)N2CCc3ccccc3C2)cc(OC)c1 (centres undefined),1%,-3%[10 µM],25µM*,.,.,5%[9.22 µM]
CC(C)[C@@H]1NC(=O)c2cc([N+](=O)[O-])cc(I)c2NCC[C@@H](C(N)=O)NC(=O)[C@H](CO)NC1=O,-2%[2.36 µM],.,0%,-17%,72,-8%
COC(=O)c1ccc(C(NC(=O)OCc2ccccc2)/C(=C/[C@@H](C)C(=O)NCc2cc(F)cc(F)c2)c2cccnc2)cc1 (some centres undefined),-2%,-7%,0%,-7%,.,.
Cn1cc(-c2nc3cnc(Oc4ccccc4)nc3n(C)c2=O)c2ccccc21,.,-51%,-8%,.,.,.
COC(=O)c1cc(Cl)c(NC(=O)/C=C/c2ccc(OC)cc2)cc1OC,18%,14%[10 µM],?,?,-113*,13%
CC1CC(C)CN(Cc2nc3c(c(=O)n(C)c(=O)n3C)n2Cc2ccccc2Cl)C1 (centres undefined),.,-13%,.,.,.,.
CC(C)C(=O)N(c1ccc(F)cc1)C1C=CS(=O)(=O)C1 (centres undefined),13%,-28%,28µM*,.,-2,2%
O=C(O)c1ccc(S(=O)(=O)N[C@H](Cc2c[nH]c3ccccc23)C(=O)O)cc1,-2%,.,.,.,.,.
Cc1cc(Cl)ccc1NC(=S)NCCC(c1ccccc1)c1ccccc1,3%,13%[10 µM],0%,-7%,-86*,?
COc1cccc(CNn2cnnc2)c1O,-5%,9%[10 µM],13µM*,.,.,5%[9.22 µM]
CC(C)(C)NCC(O)COc1nsnc1N1CCOCC1 (centres undefined),19%,.,-5%,-9%,.,.
CCOc1ccc(CN(C)CC(=O)NCc2ccccc2Cl)cc1,1%,-7%[10 µM],-84%,.,.,?
CCOC(=O)c1c(NS(=O)(=O)c2cccc(OC)c2)sc2c1CCC2,-4%,14µM*,10µM*,35µM*,?,-6%
CN(Cc1cnc2nc(N)nc(N)c2n1)c1ccc(C(=O)NC(CCC(=O)O)C(=O)O)cc1 (centres undefined),17%,-138%,9%,-20%,.,.
SMILES,CBFb RUNX1 block,HTT ATP protect,ALDH1A1 inh,HPGD block,PNC inhibitor,HttQ103 aggreg
CCCCOC(=O)c1ccc(NC(=O)CSCc2n[nH]c(=O)[nH]2)cc1,1%,-20%,13µM*,-15%,7,-4%
Cc1cccc(CNc2ncnc3ccc(-c4cccc(C#N)c4)cc23)c1,.,-10%,?,?,.,.
CCCC(=O)Nc1ccc(S(=O)(=O)N2CCCC2)cc1,0%,-8%,8%,-4%,-26,-13%
NC(=O)SCC(=O)Nc1ccccc1C(=O)O,6%,15%[10 µM],-1%,.,.,6%[9.22 µM]
O=C(COC(=O)c1ccccc1NC(=O)c1ccccc1)c1cccc([N+](=O)[O-])c1,-9%,10%[10 µM],-8%,-11%,-14,2%
CCc1ccc(C(=O)NNc2ccc(C)c(Cl)c2)cc1,8%,19%[10 µM],.,.,.,6%[9.22 µM]
CCCNC(=O)OC[C@@H]1O[C@H](CCO/N=C\[C@@H](OC)[C@H](C)/C=C\CC(=O)OC)C=C[C@@H]1Oc1ccc(OC)cc1,6%[13.1 µM],-11%[10 µM],-6%[13.5 µM],.,.,.
Cc1scc(C(=O)Nc2ccon2)c1-c1ccccc1,5%,15%,28µM*,-4%,?,-3%
COC1=C(Nc2ccc(C)cc2)C(=O)c2ccccc2C1=O,.,-36%[10 µM],5µM*,11µM*,-9,?
O=C(NCc1cccnc1)C(=O)NCC1OCCN1S(=O)(=O)c1ccc(Cl)cc1 (centres undefined),1%[2.36 µM],.,12%,-6%,-119*,6%
COC(=O)C1=C(C)N(Cc2ccccc2)C(=O)N[C@H]1c1ccccc1,-8%,-23%,7.9µM*!,-2%,41,-5%
CC(C)[C@@H](CC(=O)N[C@@H]1CCNC[C@H]1C(=O)N[C@H](CC(=O)N[C@@H](CCC(=O)O)CC(=O)O)Cc1ccccc1)NC(=O)C[C@H](Cc1c[nH]c2ccccc12)NC(=O)[C@@H]1CNCC[C@H]1N,4%,-1%[1.9 µM],4%,-6%,.,.
O=C(Nc1cccc(F)c1)N1CC[C@@]2(CCCNC2)C1,.,-50%,25µM*,-10%,.,.
COC(=O)CN(c1cc([N+](=O)[O-])ccc1OC)S(C)(=O)=O,12%,-16%[10 µM],?,.,.,-4%[9.22 µM]
COc1cc(C(=O)N2CCc3ccccc32)ccc1OCc1c(C)noc1C,8%,21%[10 µM],.,.,.,-12%[9.22 µM]
O=C(NC(=S)Nc1ccc(S(=O)(=O)Nc2nccs2)cc1)c1cccnc1,3%,-32%,?,.,.,-12%[9.22 µM]
Cc1ccc(S(=O)(=O)O[C@@H]2[C@H]([C@@H]3COC(C)(C)O3)O[C@H]3OC(C)(C)O[C@@H]32)cc1,.,8%[10 µM],-2%[13.5 µM],-6%,.,.
CCCC(=O)O[C@]1(C(=O)CCl)[C@H](C)C[C@@H]2[C@H]3CCC4=CC(=O)C=C[C@]4(C)[C@@]3(F)C(=O)C[C@@]21C,.,-11%,.,.,.,2%
CCOC(=O)C1CCN(C(=O)Cn2cc3c(n2)CCC(C)C3)CC1 (centres undefined),-14%,-2%[10 µM],-6%,-9%,-12,-15%
